# IMPase cell inh – cell-permeable inhibitors of inositol monophosphatase (IMPase); CHO-M1 cells, IP1 accumulation, HTRF TR-FRET ratio; inhibition (IP1 accumulation), % at 46.1 µM; 120,000 tested, under 10 active; P97697; AID 901; active means well fitted curve in the direction sought with a large enough effect in the signal ratio, not every such curve was filed as active; inconclusive means small, poorly fitted or top-dose-only effect, or a change in a side signal; inactive means no such curve, though single readings can be large or run the other way; the % refers to the signal ratio;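 further: cells stimulated with carbachol in lithium chloride buffer; plate controls were DMSO basal wells for no effect and reference inhibitor wells for full effect; higher means more IMPase inhibition seen as more IP1 and lower FRET ratio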
#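 In this qHTS, compounds (final up to 46 uM) act on CHO-M1 cells that are then activated through the M1 receptor with carbachol, in pH 7.4 buffer containing 50 mM LiCl, for 30 min. IP1 accumulation is quantified by the IP-One immunoassay.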
# IMPase Li cell – cell-permeable IMPase inhibitors with lithium potentiation. AID 1457. Potency, µM (series often up to 59.4 µM), for the others: top-dose activity, negative = IMPase inhibition, actives largely listed as inhibitors. CHO-M1 cells, IP1 TR-FRET (IP-One), carbachol + lithium. 0.35% of 210,000 active;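 further: IP1 builds up when IMPase is blocked and the TR-FRET signal falls; potency means the concentration at half of the fitted maximal effect; plate controls were basal vehicle for no effect and high inhibitor control for full effect; nearly all actives have a fitted effect of over 50% in size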
#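 IP1 accumulation measured by competitive TR-FRET in lysed CHO-M1 cells after 30 min compound exposure at 37C, with a small lithium addition to potentiate weak responses. Hill-equation AC50 from ratio and donor-channel data.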
# ALOX12 inhib – 12-hLO (ALOX12) enzyme inhibition. P18054. purified 12-hLO, xylenol orange hydroperoxide absorbance. Potency, µM (doses to about 57.1 µM), without a hit: at the top dose activity change, negative = inhibition, most hits filed as inhibitors. 0.12% of 150,000 active. AID 1452; further: potency means the concentration at half of the fitted maximal effect; nearly all actives have a fitted effect of over 55% in size
#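 Purified human 12hLO (150 nM), preincubated 15 min with compound, then 40 uM arachidonic acid for 30 min, room temperature, Hepes pH 7.0 with 0.01% Triton X-100. Hydroperoxide detected by ferrous iron/xylenol orange; 573/405 nm absorbance ratio gives reaction progress.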
# HPGD block – inhibitors of human 15-hydroxyprostaglandin dehydrogenase (HPGD) | purified HPGD, NADH fluorescence kinetic, PGE2 substrate | Potency, µM, for the others: at the highest dose activity change, negative = inhibition, actives largely listed as inhibitors | 4.3% of 150,000 active | AID 894; active means well fitted inhibition curve with a large enough effect, not every such curve was filed as active; inconclusive means small, poorly fitted or top-dose-only effect, or another doubt; inactive means no such curve, though single readings can be large or run the other way; further: potency means the concentration at half of the fitted maximal effect
# Target sequence (P15428 whole entry, looked up): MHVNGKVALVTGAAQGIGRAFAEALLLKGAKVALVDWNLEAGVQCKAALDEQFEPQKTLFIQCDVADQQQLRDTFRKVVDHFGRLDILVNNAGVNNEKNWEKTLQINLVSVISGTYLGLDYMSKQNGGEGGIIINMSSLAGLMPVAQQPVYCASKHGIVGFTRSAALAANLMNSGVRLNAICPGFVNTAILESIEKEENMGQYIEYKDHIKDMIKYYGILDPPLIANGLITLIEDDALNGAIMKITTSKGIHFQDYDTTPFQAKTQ
#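 20 nM HPGD preincubated 15 min at room temperature with compound in 50 mM Tris-HCl pH 8, 0.01% Tween 20. Started with 1 mM NAD+ and 30 uM prostaglandin E2; NADH fluorescence (360/450 nm) read 5 times over 30-s intervals, last minus first.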
# ALDH1A1 inh – ALDH1A1 (human) enzyme inhibition. Potency, µM (titrated, usually from 75.3 µM), for the others: at the top dose activity, negative = inhibition, usual class: inhibitors. 7.3% of 220,000 active. P00352. Purified ALDH1A1, NADH fluorescence, propionaldehyde substrate; active means well fitted inhibition curve with a large enough effect, not every such curve was filed as active; inconclusive means small, poorly fitted or top-dose-only effect, or another doubt; inactive means no such curve, though single readings can be large or run the other way;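 further: potency means the concentration at half of the fitted maximal effect; plate controls were no enzyme wells and a reference inhibitor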
# Target sequence (P00352 whole entry, looked up): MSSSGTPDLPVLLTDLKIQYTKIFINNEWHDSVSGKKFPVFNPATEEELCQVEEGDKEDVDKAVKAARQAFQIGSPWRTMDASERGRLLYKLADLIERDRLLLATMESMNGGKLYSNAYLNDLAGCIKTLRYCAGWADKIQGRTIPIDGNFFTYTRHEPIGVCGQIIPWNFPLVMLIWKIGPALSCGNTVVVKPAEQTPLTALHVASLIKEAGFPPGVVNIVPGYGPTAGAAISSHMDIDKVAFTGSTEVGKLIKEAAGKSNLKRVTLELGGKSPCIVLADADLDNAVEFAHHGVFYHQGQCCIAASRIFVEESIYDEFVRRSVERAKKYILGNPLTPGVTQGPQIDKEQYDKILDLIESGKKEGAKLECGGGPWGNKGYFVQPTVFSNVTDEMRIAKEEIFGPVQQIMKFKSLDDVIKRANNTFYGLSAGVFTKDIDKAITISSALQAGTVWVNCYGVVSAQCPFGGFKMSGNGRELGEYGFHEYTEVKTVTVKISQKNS
# PNC assembly inh – blocks assembly of the perinucleolar compartment | activity change (PNC), negative = inhibition, % at 10 µM | PC3M PTB-GFP, PNC prevalence imaging, 16 h; active compounds read low | 3.1% of 140,000 active;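 active means readout at or below -70, meaning at least 70% loss of cells showing the perinucleolar compartment, a nuclear body marking cancer cells; inconclusive means readout between -30 and a set limit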;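 further: plate controls were DMSO wells for no effect and camptothecin positive control wells for full effect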
#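 PC3M cells stably expressing PTB-GFP, 750–1000 cells/well, treated 16 h at 37 °C with compound (23 nl of library stock), in duplicate. After paraformaldehyde fixation and Hoechst stain, imaged at 20x; PNC prevalence scored by image analysis.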
# Active calls of the source: *; ? = inconclusive; . = not tested or not shown; [ ] = remark or other dose. Rows were chosen to be rich in hits. Some 11% of all compounds tested hit in one or more screens of this group. Unless noted, the call rests on the fitted dose curve; in most records, active means well fitted curve in the direction sought with a large enough effect; inconclusive means small, poorly fitted or top-dose-only effect, or another doubt; inactive means no such curve, though single readings can be large; an effect the other way counts as inactive or inconclusive. Unless noted, on the % scale 0 is the no-effect control and ±100 the full control effect.
SMILES,IMPase cell inh,IMPase Li cell,ALOX12 inhib,HPGD block,ALDH1A1 inh,PNC assembly inh
Cc1cc(C)c(S(=O)(=O)Nc2ccc(C(=O)O)c(O)c2)cc1C,.,.,-10%,-8%,?,.
Cc1ccc(-c2nc3cccnc3s2)cc1NS(=O)(=O)c1ccc2c(c1)OCCO2,-15,1%[38.3 µM],-7%,?,?,-108*
O=C(CSc1ncnc2c1oc1ccccc12)NCc1ccco1,?,11µM*,-10%,8.9µM*,11µM*,?
COC(=O)CSc1nnc(CNC(=O)c2cc(OC)c(OC)c(OC)c2)n1C,?,.,-2%,.,-10%,?
Clc1cc(Cl)cc(Cl)c1,.,18%,-4%,1%,3%,.
COC(=O)C1=C(C)N(Cc2ccccc2)C2=C3C(=O)N(C)C(=O)C3[C@@](O)(C(=O)OC)C(=O)N2C1c1ccccc1 (stereo partly drawn),.,.,.,.,11%[13.5 µM],.
Cc1cc(C)c(C)c(S(=O)(=O)N2CCN(c3ccc(O)cc3)CC2)c1C,.,0%,.,.,22µM*,.
Cc1cccc(NC(=O)c2nc[nH]c2C(=O)Nc2cccc(C)c2)c1,.,-15%,.,.,?,.
C=C(C)C(=O)/C=C/C=C/c1ccccc1,.,9%,.,-4%,-1%,.
O=C(CN(c1ccccc1)S(=O)(=O)c1ccccc1)N1CCN(Cc2ccc3c(c2)OCO3)CC1,10,32%[38.3 µM],-4%,-2%,-3%,-88*
CC(=O)Oc1cc(-c2coc3cc(OC(C)=O)c(OC(C)=O)c(OC(C)=O)c3c2=O)cc(OC(C)=O)c1OC(C)=O,.,14%,3%,7.9µM*,?,.
CC1(C)Cc2c(sc3c2C2=NCCN2C=N3)CS1,6,17%[38.3 µM],1%,-13%,-1%,10
CCOc1cc(/C=C2\NC(=S)N(c3c(C)n(C)n(-c4ccccc4)c3=O)C2=O)ccc1O,.,6%,-6%,-6%,-2%,?
C#CCN1C(=O)C(O)(CC(=O)c2cccc(OC)c2)c2ccccc21 (stereo not drawn),6,13%[38.3 µM],-6%,-10%,1.6µM*,?
Fc1ccccc1-n1c(-c2ccc3ccccc3n2)n[nH]c1=S,.,-5%,.,.,17%,.
COc1ccc(C2Nc3ccccc3-c3nnc(SC)nc3O2)cc1C (stereo not drawn),1,.,.,.,.,.
Nc1ccc2nc(SCC(=O)N3CCOCC3)sc2c1,.,3%,.,.,3%,.
COc1ccc(NC(=O)N2CCCC3(CCN(C(=O)c4ccc(OC)cc4)CC3)C2)cc1,.,6%,1%,-3%,?,.
CC(=O)CSc1nnc2c3ccccc3nc(C(C)(C)C)n12,.,19%,.,.,3.5µM*,.
Cc1ccc(S(=O)(=O)N2CCN(C(=O)CSc3ncc(C(F)(F)F)cc3Cl)CC2)cc1,5,18%[38.3 µM],-24%,-12%,2.8µM*,12
CCN(CC)C(=S)SCC(=O)Nc1ccc(F)cc1,1,13%[38.3 µM],-3%,18µM*,?,5
COc1ccc(CNc2ncnc3ccc(-c4ccccc4CN(C)C)cc23)c(OC)c1,.,21%,8%,?,2%,.
CCCc1cc2c(c(=O)o1)C(O)C1OC1C2=O (stereo not drawn),.,.,.,.,4µM*,.
Cc1ccc2nc(-c3cccnc3SCC(=O)N3c4ccccc4CC3C)[nH]c2c1 (stereo not drawn),-3,19%,7%,?,?,?
COc1ccc(CCN2C(=O)CN(Cc3ccccc3)CC2=O)cc1OC,.,-2%,1%,2%,-49%,-7
SMILES,IMPase cell inh,IMPase Li cell,ALOX12 inhib,HPGD block,ALDH1A1 inh,PNC assembly inh
CCNC(=O)[C@H]1O[C@H](n2cnc3c(N)nc(NCCc4ccc(CCC(=O)O)cc4)nc32)[C@@H](O)[C@@H]1O,-1,4%,-1%,-12%,?,.
Cc1cc(NS(=O)(=O)c2ccc(NC(=O)CN3C(=O)c4ccccc4C3=O)cc2)nc(C)n1,-2,-5%[38.3 µM],1%,-7%,9%,1
O=C(Nc1ccc(Cl)cc1)Nc1cc(S(=O)(=O)N2CCOCC2)ccc1N1CCCC1,.,-23%,5%,?,?,?
Oc1ccc(C=NCC2COc3ccccc3O2)cc1 (stereo not drawn),1,5%[38.3 µM],-2%,-9%,18µM*,-1
COc1ccccc1NC(=O)c1ccc(NC(=O)CSc2nnnn2C)cc1,-1,29%[38.3 µM],1%,-26%,0.79µM*,22
O=C(c1ccco1)N(CCC(c1ccccc1)c1ccco1)Cc1ccco1 (stereo not drawn),6,-16%[38.3 µM],-15%,20µM*,3.5µM*,35
O=C(CCCCCCCC(=O)NCC1CCCO1)NCC1CCCO1 (stereo not drawn),7,-1%,30%,?,5%,-7
C=C1CCO[C@@]2([C@H](O)[C@@](C)(O)CO)NC(=O)[C@]1(O)NC2=O,.,-13%,0%[11.4 µM],-8%,7%[13.5 µM],.
O=C1CCCN1c1ccc(S(=O)(=O)Oc2cccc(Cl)c2)cc1[N+](=O)[O-],3,-3%[38.3 µM],-7%,-20%,-11%,-106*
CCc1cc(=O)oc2cc(C)cc(O)c12,?,3.2µM*,-8%,28µM*,4.5µM*,-4
CC1CCN(C(=O)c2ccc(CSc3nc4ccncc4n3Cc3ccc(F)cc3)cc2)CC1,.,16%,-4%,0.79µM*,-8%,7
NC(=O)c1c(NC(=O)c2cnccn2)sc2c1CCCC2,.,6%,.,.,20µM*,.
N#CC1=C(SCC(=O)Nc2ccccc2)NC(=O)CC1c1ccc(O)cc1 (stereo not drawn),-8,4%[38.3 µM],12%,-2%,?,4
Cc1cc(C(=O)O)ccc1[C@H](N)C(=O)O,2,-7%,-4%,-12%,4%,.
Cc1ccc(OCCCC(=O)NC(C)c2ccccc2)cc1 (stereo not drawn),-4,12%[38.3 µM],-4%,?,?,?
CCCC[C@@H]1C[C@H]1C(NC(=O)c1ccccc1)c1ccc(C(F)(F)F)cc1 (stereo partly drawn),.,6%,-3%,-13%,7%,.
O=C(COc1ccccc1Cl)N1CCN(c2ccc([N+](=O)[O-])c(N3CCCCC3)c2)CC1,2,17%[38.3 µM],-7%,-23%,1.6µM*,?
CC1CCCC(C)N1C(=O)CSc1nc2ccccc2s1 (stereo not drawn),-6,42%[38.3 µM],-7%,2.2µM*,22µM*,35
CCCCCC[C@@H]([C@H](C)O)n1cnc2c(N)ncnc21,3,.,-5%,.,.,.
CSc1nc(-c2ccccc2)nc(N2CCN(C)CC2)c1C(C)=O,-6,5%[38.3 µM],3%,-21%,-13%,16
Cc1ccccc1-c1n[nH]c(=S)o1,?,10µM*,8%,-14%,?,18
Cn1c(SCC(=O)N2CCN(c3ccccc3)CC2)nnc1-c1ccccc1,4,-22%[38.3 µM],-1%,-1%,7.9µM*,15
O=C(O)Cc1sc(-c2ccccc2)nc1-c1ccccc1,?,?,3%,-17%,-3%,-15
O=C(Nc1ccc(Oc2ccc(NC(=O)C3CCCO3)cc2)cc1)C1CCCO1 (stereo not drawn),-3,-2%[38.3 µM],-1%,1.4µM*,?,2
O=C(c1ccc2c(c1)[nH]c(=S)n1c3ccccc3nc21)N1CCN(c2ncccn2)CC1,-18,7.1µM*,6%,?,-2%,-8
CC(=N)C1=C(O)CC(C)(C)CC1=O,4,-9%[38.3 µM],-5%,-7%,?,39
CCCCCCC(=O)N1CCC(c2nc3c(nnn3Cc3ccccc3Cl)c(=O)[nH]2)CC1,6,43%[38.3 µM],-10%,20µM*,?,?
C=CCn1c(CSc2nc3ccccc3s2)n[nH]c1=S,-2,-7%[38.3 µM],-5%,18µM*,11µM*,-27
Cc1nc(CSc2nnc3scc(-c4ccc(Cl)cc4)n23)cs1,2,-43%[38.3 µM],1%,-22%,?,7
O=c1c2c3c(sc2n(CCN2CCOCC2)c(=O)n1Cc1ccco1)CCCCC3,2,14%[38.3 µM],-18%,-14%,7.9µM*,-28

# Source: PubChem
